# Compound activity as filed in PubChem BioAssay.
# MazEF act: activators of E. coli MazEF toxin-antitoxin RNase, primary screen, biochemical, fluorescence, uHTS | Endoribonuclease toxin MazF (Escherichia coli (strain K12)), P0AE70 | FAM/BHQ RNA-DNA oligo cleavage fluorescence, 5 h | activation, % at 20 µM | actives 0.32% (n = 350,000); in the data active means activation above about 50%
# BoNT-A LC inh2: BoNT/A light chain protease inhibitors, primary screen, biochemical, flow cytometry, MLPCN library | multiplex microsphere protease substrate cleavage | inhibition, % at 10 µM | actives 0.17% (n = 360,000); further: plate controls were buffer without enzyme for full effect and enzyme alone for no effect
# BoNT F protease: BoNT/F light chain protease inhibitors, primary screen, biochemical, flow cytometry, MLPCN library; Botulinum neurotoxin type F light chain protease (Clostridium botulinum); Multiplex microsphere protease cleavage assay; inhibition, % at 10 µM; actives 0.22% (n = 360,000); AID 588497, 2011; in the data active means inhibition above about 35%, passing the limit was not always enough; inconclusive means no clear call, values can overlap the other calls; further: plate controls were buffer without enzyme for full effect and enzyme alone for no effect
# Autofluor counter: compound fluorescence in toxin protease inhibitor counterscreen; compound autofluorescence counterscreen, microsphere flow cytometry; active compounds read high; fluorescence intensity (no concentration beside the values); actives 3.1% (n = 360,000); in the data active means fluorescence intensity above about 16000; inconclusive means no clear call, values can overlap the other calls
# Anthrax LF inh2: Bacillus anthracis LF protease inhibitors, primary screen, biochemical, multiplex microsphere, MLPCN library | Lethal factor (Bacillus anthracis), P15917 | multiplex microsphere protease cleavage assay | inhibition, % at 10 µM | actives 0.12% (n = 360,000) | AID 588501, 2011; further: plate controls were buffer without enzyme for full effect and enzyme alone for no effect
# Target sequence (P15917 whole entry, looked up): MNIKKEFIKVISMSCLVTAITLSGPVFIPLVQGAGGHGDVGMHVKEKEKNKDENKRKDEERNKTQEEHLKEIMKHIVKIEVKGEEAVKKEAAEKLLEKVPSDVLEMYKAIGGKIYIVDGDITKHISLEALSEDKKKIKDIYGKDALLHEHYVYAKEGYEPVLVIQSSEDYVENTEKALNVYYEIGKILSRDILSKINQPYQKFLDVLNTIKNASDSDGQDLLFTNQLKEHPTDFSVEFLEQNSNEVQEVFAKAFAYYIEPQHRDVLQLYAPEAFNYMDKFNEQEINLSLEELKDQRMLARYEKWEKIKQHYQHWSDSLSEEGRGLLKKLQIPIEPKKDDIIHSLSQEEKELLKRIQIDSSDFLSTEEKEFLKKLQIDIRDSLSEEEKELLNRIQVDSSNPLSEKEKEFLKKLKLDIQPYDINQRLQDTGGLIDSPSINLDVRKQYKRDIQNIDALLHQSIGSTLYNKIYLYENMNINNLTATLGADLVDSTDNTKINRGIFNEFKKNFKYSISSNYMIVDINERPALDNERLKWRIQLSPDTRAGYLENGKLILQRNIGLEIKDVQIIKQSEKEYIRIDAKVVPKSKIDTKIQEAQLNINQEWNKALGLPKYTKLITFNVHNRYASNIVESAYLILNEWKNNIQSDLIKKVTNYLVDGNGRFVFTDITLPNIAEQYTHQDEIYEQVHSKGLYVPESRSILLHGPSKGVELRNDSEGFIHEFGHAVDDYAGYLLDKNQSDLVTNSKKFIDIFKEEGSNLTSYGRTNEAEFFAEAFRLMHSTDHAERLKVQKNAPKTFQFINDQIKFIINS
# Starred values were filed as active, the others as inactive; ? = inconclusive; / = no result given. The list is not random: actives were taken first. Their share in the collection is about 3.7%. Unless noted, no stated cut-off is given here; in the data, active means inhibition above about 30%; inconclusive means no clear call, values can overlap the other calls; inactive means below that.
SMILES,MazEF act,BoNT-A LC inh2,BoNT F protease,Autofluor counter,Anthrax LF inh2
O=C(NCC1CCCCC1)C1(CC2CC(c3ccc(Cl)cc3)=NO2)CCNCC1 (centres undefined),24.5,-0.2,-7.1,3832,2.5
CCOc1ccc(/C=C2/C(=N)N3OC(C)=CC3=NC2=O)cc1OC,-1.6,-1.2,-6.6,2564,-0.6
CSc1ccccc1C(=O)NCCSc1ccccc1,3.4,-0.8,-2.1,16492*,-4.4
CCOC(=O)C1(S(=O)(=O)c2ccc(Cl)cc2)CCN(Cc2ccc(Cl)cc2)CC1,-14.2,0.9,-0.7,23017*,-5.8
CCN(CC)c1ccc([C@H]2[C@@H]3CCCC[C@]3(O)CCN2CC(=O)NCc2ccco2)cc1,2.5,0.8,-9.4,4721,0.0
CCOC(=O)C(Sc1nnc2c3ccccc3n(CC)c2n1)C(=O)OCC,-0.7,0.4,0.4,16233*,0.3
C=CCN1[C@@H](Cc2ccccc2)COc2cc(N3CCSCC3)ccc2S1(=O)=O,/,-0.2,-6.0,5127,1.3
CC1CN(C(=O)CCNS(=O)(=O)c2ccc(Br)cc2)CC(C)O1 (centres undefined),1.0,/,/,/,/
COc1ccc(-n2c(C)nc3sc4c(c3c2=O)CCC4)cc1,14.0,0.4,-1.5,4964,-1.1
CC1(C)CC(NCCN2CCN(C3=CC(=C(C#N)C#N)CC(C)(C)C3)CC2)=CC(=C(C#N)C#N)C1,-8.2,-0.2,-8.1,4513,-0.2
Cn1c(=O)c2c(nc(SCC(=O)NC34CC5CC(CC(C5)C3)C4)n2C)n(C)c1=O,-9.3,-1.4,-3.2,23851*,0.3
c1ccc2c(CN3CCCCCCC3)c[nH]c2c1,0.7,-1.7,-5.1,17395*,-2.7
CCOC(=O)c1ccc(NC(=O)CSCCC(=O)O)cc1,5.1,-0.2,0.5,4347,-6.0
CCCC(C(=O)NC1CCCC1)N(C(=O)Cn1nnc(-c2ccc(C)o2)n1)c1ccccc1F (centres undefined),0.2,2.5,31.2,3355,9.5
Cc1cccc(NC(=O)c2sc3nc(-c4ccc(F)cc4)cn3c2C)n1,-56.1,?,1.4,19776*,-0.8
CC(=O)N1CCN(C(=O)C(Cc2ccccc2)NC(=O)c2ccccc2)CC1 (centres undefined),1.5,-3.0,-1.8,8284,-0.6
Cc1ccc(-c2cc(=O)[nH][nH]2)c(C)c1,0.2,1.0,0.9,22424*,-1.4
COc1ccccc1Nc1nc(N)nc(CN2CCN(c3ccccc3)CC2)n1,-2.0,2.0,1.3,21394*,-0.3
Cc1cc(C)nc(N2CCCC(C(=O)Nc3ccc4c(c3)OCCO4)C2)n1 (centres undefined),-1.3,0.3,3.5,11029,-2.3
O=C(NC(=S)N1CCOCC1)c1ccc(F)cc1,-10.1,0.2,5.6,5481,-0.6
O=C1/C(=C/c2cccc(Br)c2)SC(=S)N1CCC(=O)N(CCO)c1ccccc1,-6.6,-0.5,-3.9,3084,-0.6
Cc1cccc(-n2nnnc2SCC(=O)c2cc(C)n(CC3CCCO3)c2C)c1 (centres undefined),-1.6,-0.2,-34.9,4434,-7.3
COc1cccc(-n2nc(C(=O)N3CC(C)CC(C)C3)c3ccccc3c2=O)c1 (centres undefined),-2.5,6.5,8.4,20358*,-7.9
O=C(Nc1cccn(Cc2c(Cl)cccc2Cl)c1=O)c1ccc(Cl)cc1Cl,2.9,0.0,-5.5,6515,-7.7
N#Cc1c(Nc2ccccc2)[n+]([O-])c2ccc(Cl)cc2[n+]1[O-],-25.5,1.0,-13.9,3683,-2.2
SMILES,MazEF act,BoNT-A LC inh2,BoNT F protease,Autofluor counter,Anthrax LF inh2
Cc1cccc(NC(=O)CC2Nc3cccc4cccc(c34)NC2=O)c1 (centres undefined),0.4,?,-7.0,17191*,-3.6
CCOc1ccc(C(=O)NCC(=O)NCCSc2ccc(Br)cc2)cc1OCC,-1.9,0.7,-2.9,3940,-0.2
CC1=NN(c2ccccc2)C(=O)/C1=C/c1cc(C)n(C2CC2)c1C,77.1*,1.2,-5.4,3641,-2.1
CN(C)C(=O)N1CCCC(C(=O)NCCc2ccccc2)C1 (centres undefined),4.0,-6.4,-7.4,24323*,-4.5
COc1cc(/C=C/C(=O)/C=C(O)/C=C/c2ccc(O)c(OC)c2)ccc1O,-35.2,32.1*,-0.7,4422,10.4
CN(CCC1CCOCC1)C(=O)C1CCC(=O)N(CCc2cccc(F)c2)C1 (centres undefined),2.0,-1.3,-4.2,?,1.4
CCC(=O)Nc1nonc1-c1nc2ccccc2n1Cc1ccc(Cl)c(Cl)c1,-22.3,-0.6,1.9,5464,-4.8
COc1ccc(-c2nnc3sc(-c4ccccc4OC)nn23)cc1,13.4,0.8,4.6,9350,6.1
c1ccc(Cc2nnc3sc(-c4ccc5c(c4)OCO5)nn23)cc1,4.0,-0.9,2.2,10869,-2.9
COc1ccccc1C(=O)NC(C)C(c1cccs1)N1CCN(C)CC1 (centres undefined),-4.3,-0.4,1.3,23363*,-1.2
COc1ccc(-n2c(SCC(N)=O)nnc2-c2ccccc2F)cc1,-5.4,0.1,-1.5,16562*,0.2
CCCNC(=O)Cn1cnc2sc(C(=O)N3CCN(c4ccc(F)cc4)CC3)c(C)c2c1=O,-1.4,0.1,1.1,20571*,-1.1
N#CC(C#N)=C1C=C2C=C(N3CCCCCC3)CCC2CC1 (centres undefined),-680.0,47.8*,177.0*,97979*,83.5*
COc1ccc(-c2nnn(CC(=O)N(Cc3cccs3)C(C)C(=O)NC3CCCC3)n2)cc1OC (centres undefined),-67.1,3.4,1.3,10886,7.5
CCC(=NCc1ccc2c(c1)OCO2)c1c(O)n(C)c(=O)n(C)c1=O,-14.0,1.7,3.1,3898,-0.2
NC(=O)CN1CCCC1=O,-17.8,-0.8,2.6,6469,-2.6
CS(=O)(=O)NCCCNc1ccc(Cl)cc1[N+](=O)[O-],9.5,1.1,1.0,22714*,1.3
CC1=C(C(=O)N(C)C)CC(CC(=O)NCCc2ccccn2)C(=O)N1Cc1ccc(C(C)(C)C)cc1 (centres undefined),7.0,-0.4,-9.2,3013,0.0
CC12CC3CC(C)(C1)CC(C(=O)Nc1nn[nH]n1)(C3)C2,-3.8,?,2.5,19766*,-0.1
CCOC(=O)/C(C#N)=C\c1cn(C)c2ccccc12,2.6,0.1,-1.0,4304,-9.4
CC(C)(C)c1ccccc1OCCCCCNCCO,11.0,12.2,10.2,18177*,-11.0
CCN(CC)c1ccc(S(=O)(=O)N2CCOCC2)cc1NC(=O)CSc1nncs1,-1.2,-1.2,-0.7,5649,-1.7
CCN(CC)S(=O)(=O)c1cc(C(=O)OC)ccc1Cl,-1.0,-0.7,-3.6,20925*,-3.9
CC(C)C[C@@]12C(=O)N(c3cccc(F)c3)C(=O)N1[C@H](c1ccc(F)cc1)[C@@H]1C(=O)N(C3CCCCC3)C(=O)[C@@H]12,-0.1,-0.6,-8.7,3596,-3.9
CCN1C(=O)CC(N2CCN(c3ccc(C(=O)c4ccncc4)cc3)CC2)C1=O (centres undefined),-2.0,?,-1.6,20385*,-3.1
